# Data published in PubChem BioAssay AID1159580 (chemical genetic matrix, 2015).
# “And” between values parts separate entries of the source, which are not always exact repeats. Identical values can stand only once. The campaign covered roughly 5,500 compounds. About 2,000 (36%) were called active. About 18% were inconclusive and are not listed. No stated cut-off is given here; in the data, active means normalized growth mostly below about 0.91 (no sharp cut-off); inconclusive means no clear call, values can overlap the other calls; inactive means mostly above about 0.92. This is one part of the list.
# Assay: chemical genetic growth profiling, strain panel (AID 1159580);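 further: tested at 20 µM; growth read once vehicle control cultures reached saturation at 30 °C; 1 = growth at the plate median or of vehicle wells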
# Settings: S. cerevisiae deletion strains, growth OD
smiles,measurement,setting,value
CC(C)c1nc(N(C)S(C)(=O)=O)nc(-c2ccc(F)cc2)c1/C=C/[C@@H](O)C[C@@H](O)CC(=O)O,normalized growth,"locus YAL013W, strain DEP1, stronger effect = lower value",0.988 (inactive)
same,normalized growth,"locus YAL021C, strain ccr4, stronger effect = lower value",0.839 (active)
same,normalized growth,"locus YAL026C, strain drs2, stronger effect = lower value",0.98 (inactive)
same,normalized growth,"locus YAL030W, strain snc1, stronger effect = lower value",0.998 (inactive)
same,normalized growth,"locus YBL061C, strain skt5, stronger effect = lower value",1.02 (inactive)
same,normalized growth,"locus YBR009C, strain hhf1, stronger effect = lower value",0.998 (inactive)
same,normalized growth,"locus YBR021W, strain FUR4, stronger effect = lower value",0.96 (inactive)
same,normalized growth,"locus YBR023C, strain chs3, stronger effect = lower value",1.02 (inactive)
same,normalized growth,"locus YBR171W, strain sec66, stronger effect = lower value",1.01 (inactive)
same,normalized growth,"locus YBR229C, strain ROT2, stronger effect = lower value",1.01 (inactive)
same,normalized growth,"locus YBR231C, strain swc5, stronger effect = lower value",0.922 (inactive)
same,normalized growth,"locus YBR279W, strain paf1, stronger effect = lower value",0.99 (inactive)
same,normalized growth,"locus YCL011C, strain gbp2, stronger effect = lower value",1.01 (inactive)
same,normalized growth,"locus YCL016C, strain dcc1, stronger effect = lower value",0.998 (inactive)
same,normalized growth,"locus YCL029C, strain bik1, stronger effect = lower value",1.01 (inactive)
same,normalized growth,"locus YCL069W, strain vba3, stronger effect = lower value",1.02 (inactive)
same,normalized growth,"locus YCR088W, strain abp1, stronger effect = lower value",1.03 (inactive)
same,normalized growth,"locus YDL005C, strain med2, stronger effect = lower value",1.02 (inactive)
same,normalized growth,"locus YDL035C, strain GPR1, stronger effect = lower value",1 (inactive)
same,normalized growth,"locus YDL040C, strain nat1, stronger effect = lower value",1.01 (inactive)
same,normalized growth,"locus YDL074C, strain BRE1, stronger effect = lower value",0.995 (inactive)
same,normalized growth,"locus YDL101C, strain DUN1, stronger effect = lower value",0.996 (inactive)
same,normalized growth,"locus YDL134C, strain PPH21, stronger effect = lower value",0.995 (inactive)
same,normalized growth,"locus YDL185W, strain tfp1, stronger effect = lower value",0.928 (inactive)
same,normalized growth,"locus YDL192W, strain arf1, stronger effect = lower value",1 (inactive)
same,normalized growth,"locus YDR001C, strain nth1, stronger effect = lower value",1.03 (inactive)
same,normalized growth,"locus YDR069C, strain doa4, stronger effect = lower value",0.971 (inactive)
same,normalized growth,"locus YDR101C, strain arx1, stronger effect = lower value",0.999 (inactive)
same,normalized growth,"locus YDR137W, strain rgp1, stronger effect = lower value",1.34 [resistant] (active)
same,normalized growth,"locus YDR150W, strain NUM1, stronger effect = lower value",1.01 (inactive)
same,normalized growth,"locus YDR159W, strain sac3, stronger effect = lower value",0.998 (inactive)
same,normalized growth,"locus YDR162C, strain NBP2, stronger effect = lower value",0.961 (inactive)
same,normalized growth,"locus YDR195W, strain ref2",1.09 (inactive)
same,normalized growth,"locus YDR297W, strain sur2, stronger effect = lower value",0.977 (inactive)
same,normalized growth,"locus YDR318W, strain mcm21, stronger effect = lower value",1.01 (inactive)
same,normalized growth,"locus YDR334W, strain swr1, stronger effect = lower value",0.982 (inactive)
same,normalized growth,"locus YDR335W, strain msn5, stronger effect = lower value",1.02 (inactive)
same,normalized growth,"locus YDR388W, stronger effect = lower value",1.01 (inactive)
same,normalized growth,"locus YDR392W, strain spt3, stronger effect = lower value",1.02 (inactive)
same,normalized growth,"locus YDR502C, strain sam2, stronger effect = lower value",1 (inactive)
same,normalized growth,"locus YEL003W, strain gim4, stronger effect = lower value",1.02 (inactive)
same,normalized growth,"locus YEL037C, strain rad23, stronger effect = lower value",1.01 (inactive)
same,normalized growth,"locus YEL061C, strain CIN8 (second series), stronger effect = lower value",1.02 (inactive)
same,normalized growth,"locus YEL061C, strain CIN8, stronger effect = lower value",0.998 (inactive)
same,normalized growth,"locus YER015W, strain faa2, stronger effect = lower value",0.99 (inactive)
same,normalized growth,"locus YER016W, strain bim1, stronger effect = lower value",1.01 (inactive)
same,normalized growth,"locus YER110C, stronger effect = lower value",0.999 (inactive)
same,normalized growth,"locus YER111C, strain swi4, stronger effect = lower value",1.02 (inactive)
same,normalized growth,"locus YER155C, strain BEM2 (second series), stronger effect = lower value",1.02 (inactive)
same,normalized growth,"locus YER155C, strain BEM2, stronger effect = lower value",0.99 (inactive)
same,normalized growth,"locus YER167W, strain BCK2, stronger effect = lower value",1 (inactive)
same,normalized growth,"locus YFR010W, strain ubp6, stronger effect = lower value",0.995 (inactive)
same,normalized growth,"locus YGL078C, strain dbp3, stronger effect = lower value",0.997 (inactive)
same,normalized growth,"locus YGL086W, strain mad1, stronger effect = lower value",1.01 (inactive)
same,normalized growth,"locus YGL167C, strain pmr1, stronger effect = lower value",1.01 (inactive)
same,normalized growth,"locus YGL173C, strain kem1, stronger effect = lower value",1 (inactive)
same,normalized growth,"locus YGL227W, strain vid30, stronger effect = lower value",1.02 (inactive)
same,normalized growth,"locus YGL240W, strain doc1, stronger effect = lower value",1.03 (inactive)
same,normalized growth,"locus YGL248W, strain PDE1, stronger effect = lower value",0.993 (inactive)
same,normalized growth,"locus YGL253W, strain hxk2, stronger effect = lower value",1.01 (inactive)
same,normalized growth,"locus YGR078C, strain PAC10, stronger effect = lower value",1.01 (inactive)
same,normalized growth,"locus YGR135W, strain pre9, stronger effect = lower value",0.987 (inactive)
same,normalized growth,"locus YGR229C, strain SMI1, stronger effect = lower value",1.01 (inactive)
same,normalized growth,"locus YGR252W, strain gcn5, stronger effect = lower value",1.04 (inactive)
same,normalized growth,"locus YHR013C, strain ard1, stronger effect = lower value",0.972 (inactive)
same,normalized growth,"locus YHR027C, strain rpn1, stronger effect = lower value",1.01 (inactive)
same,normalized growth,"locus YHR030C, strain SLT2, stronger effect = lower value",1 (inactive) and 0.0994 (active)
same,normalized growth,"locus YHR079C, strain IRE1 (second series), stronger effect = lower value",1 (inactive)
same,normalized growth,"locus YHR079C, strain IRE1, stronger effect = lower value",0.127 (active)
same,normalized growth,"locus YHR094C, strain hxt1, stronger effect = lower value",1.01 (inactive)
same,normalized growth,"locus YHR129C, strain ARP1, stronger effect = lower value",0.99 (inactive)
same,normalized growth,"locus YHR142W, strain chs7, stronger effect = lower value",1.02 (inactive)
same,normalized growth,"locus YHR200W, strain rpn10, stronger effect = lower value",1 (inactive)
same,normalized growth,"locus YIL066C, strain RNR3, stronger effect = lower value",1.02 (inactive)
same,normalized growth,"locus YIL073C, strain SPO22, stronger effect = lower value",1 (inactive)
same,normalized growth,"locus YIL125W, strain kgd1, stronger effect = lower value",1.02 (inactive)
same,normalized growth,"locus YIR030C, strain dcg1, stronger effect = lower value",1.01 (inactive)
same,normalized growth,"locus YJL092W, strain hpr5, stronger effect = lower value",1.03 (inactive)
same,normalized growth,"locus YJL095W, strain BCK1 (second series), stronger effect = lower value",0.986 (inactive)
same,normalized growth,"locus YJL095W, strain BCK1, stronger effect = lower value",0.996 (inactive) and 0.12 (active)
same,normalized growth,"locus YJL115W, strain asf1, stronger effect = lower value",1 (inactive)
same,normalized growth,"locus YJL129C, strain trk1, stronger effect = lower value",1.08 (inactive)
same,normalized growth,"locus YJL134W, strain LCB3, stronger effect = lower value",1 (inactive)
same,normalized growth,"locus YJL154C, strain vps35, stronger effect = lower value",1.01 (inactive)
same,normalized growth,"locus YJL164C, strain tpk1, stronger effect = lower value",1 (inactive)
same,normalized growth,"locus YJL166W, strain qcr8, stronger effect = lower value",0.994 (inactive)
same,normalized growth,"locus YJL168C, strain set2, stronger effect = lower value",1.01 (inactive)
same,normalized growth,"locus YJL187C, strain SWE1 (second series), stronger effect = lower value",1 (inactive)
same,normalized growth,"locus YJL187C, strain SWE1, stronger effect = lower value",0.998 (inactive)
same,normalized growth,"locus YJR043C, strain POL32, stronger effect = lower value",0.997 (inactive)
same,normalized growth,"locus YJR066W, strain TOR1, stronger effect = lower value",0.00783 (active)
